Inconclusive results are not listed. A call without a number means that no potency is given here. Active and inactive are the calls of the source. Calls come from the whole dose curve; as a rule, active = well fitted cell-killing curve with a large enough effect in the repeat runs; inconclusive = weak or mixed curves, or effect the other way; inactive = no such curve, though single readings can be large or run the other way.
Potency is the fitted concentration of half-maximal effect.

The assay in a line: qHTS assay to identify small molecule antagonists of the retinoid-related orphan receptor gamma (ROR-gamma) signaling pathway - cell viability counter screen (AID 1159520). Note: nearly all actives have a fitted effect of over 50% in size. Particulars: Tet-on RORgamma CHO cells viability, ATP luminescence, 16 h; series mostly up to 92.4 µM. From the text: U.S. Tox21 Program National Center for Advancing Translational Sciences [NCATS] NIH Chemical Genomics Center [NCGC] U.S. Environmental Protection Agency [EPA] National Institutes of Environmental Health Sciences [NIEHS] National Toxicology Program [NTP] U.S. Food and Drug Administration [FDA] Tox21 Assay Overview: Nuclear steroid hormone receptors are involved in many biological processes including inflammatory responses, cell proliferation, and apoptosis. Environmental factors or compounds disrupting these nuclear receptor pathways and gene expression may promote susceptibility to immunotoxicants and autoimmune diseases. One important group of these expression factors are the retinoid-related orphan receptors. To assess compounds that may interfere with the retinoid-related orphan receptor gamma (ROR-gamma) transcription factor, a cell-based luciferase assay was used. The CHO cell-based assay utilizes a TET-inducible ROR expression factor and ROR response element-LUC reporter gene. Reporter gene activity was induced using Doxycycline Hyclate and measured after 16 hr incubation. Tet-on ROR gamma CHO cells were used to screen against the Tox21 10K compound library for cytotoxicity by measuring the viability of the cells based on the quantitation of the ATP.
Tox21 Assay Protocol Summary: Tet-on ROR gamma CHO cells were dispensed at 1,000 cells in 4 uL of culture medium per well into white wall/solid bottom 1536-well plates using a Multidrop Combi (Thermo Scientific, Waltham, MA) dispenser. Following incubation at 37 C and 5% CO2 for 4 hr, 23 nL of compounds dissolved in DMSO, positive controls or DMSO only were transferred by a Pintool station (Kalypsys, San Diego, CA) and after 2 hr incubation at 37 C, one ul of 1 uM (final concentration) of Doxycycline Hyclate was added to all the wells by using a Flying Reagent Dispenser (FRD) (Aurora Discovery, San Diego, CA). After 16 hr incubation at 37 C and 5% CO2, 5 uL of CellTiter-Glo reagent (Promega Corporation, Madison, WI) was added to each assay plate using FRD. After 30 min incubation at room temperature, luminescence was quantified on a ViewLux plate reader (Perkin Elmer, Waltham, MA).
(In general: In qHTS, concentration-response curves come from the screen itself.)
In the case of `CN1C(=O)CC(c2ccccc2)C1=O` (stereo not given), the Potency result is “inactive”.

As for `CCCCNc1ccc(C(=O)OCCN(CC)CC)cc1`, the Potency entry is “inactive”.

Take `O=C1N(c2ccccc2)c2ccccc2C1(Cc1ccncc1)Cc1ccncc1`: the Potency result was “inactive”.

With `CCCc1c2oc(C(=O)O)cc(=O)c2cc2c(=O)cc(C(=O)O)n(CC)c12`, the Potency result is “inactive”.

`CCC/C=C/CO`: the Potency entry was “inactive”.

Regarding `O=C(O)c1ccccc1Nc1cc(Cl)ccc1C(=O)O`, the activity, negative = cytotoxicity was -2.84% [at 19 µM] (inactive).

Consider `CC/C=C\CCOC(=O)C(C)C`, for which the Potency result is “inactive”.

Turning to `Cc1ccc([N+](=O)[O-])c(N)c1`, the Potency entry was “inactive”.

In the case of `O=C1CCCc2ccccc21`, the Potency entry was “inactive”.

`CCN[C@H]1CN(CCCOC)S(=O)(=O)c2sc(S(N)(=O)=O)cc21`: the Potency entry was “inactive”.

With `CN(CC1(C)CCCO1)S(=O)(=O)c1ccc(Cl)c(S(N)(=O)=O)c1` (stereo not given), the Potency entry was “inactive”.

Consider `COc1cc(Cl)ccc1Cl`, for which the Potency result was “inactive”.

As to `Cc1onc(-c2ccccc2)c1C(=O)Cl`, the Potency result was “inactive”.

In the case of `C[C@@H]1CN(c2c(F)c(F)c3c(=O)c(C(=O)O)cn(C4CC4)c3c2F)C[C@H](C)N1`, the activity, negative = cytotoxicity is 3.95% [at 19 µM] (inactive).

With `CCCNC(C)C(=O)Nc1c(C)csc1C(=O)OC` (stereo not given), the Potency result is “inactive”.

Regarding `OCC(CBr)(CBr)CBr`, the Potency entry is “inactive”.

As to `CN1CCN(c2c(F)cc3c(=O)c(C(=O)O)cn4c3c2SCC4)CC1`, the Potency result is “inactive”.

Turning to `CCCCNCCCC`, the Potency result was “inactive”.

`CN1CCN(c2c(F)cc3c(=O)c(C(=O)O)cn(CCF)c3c2F)CC1`: the Potency result was “inactive”.

For the compound `OCCN(CCO)CCN(CCO)CCO`, the Potency entry was “inactive”.

As to `O=S(=O)(O)C(F)(F)F`, the Potency entry is “inactive”.

`CC(C)Nc1nc(N)nc(Cl)n1`: the Potency entry is “inactive”.

As to `O=C1CCC(C2CCCCC2)CC1`, the Potency result was “inactive”.

Turning to `NC/C=C/C(=O)O`, the Potency entry is “inactive”.

Turning to `CCNCCO`, the Potency result is “inactive”.

Turning to `CCOC(=O)NCCC[Si](OCC)(OCC)OCC`, the Potency entry was “inactive”.

Consider `CC(C)CC(=O)OCc1ccccc1`, for which the Potency result is “inactive”.

With `OCc1c2ccccc2cc2ccccc12`, the Potency result was “inactive”.

On to `CCCCCOc1ccc(C2SC(=O)NC2=O)cc1OCC` (stereo not given), for which the Potency entry is “inactive”.

Turning to `CCCS(=O)c1ccc2nc(NC(=O)OC)[nH]c2c1` (stereo not given), the Potency entry was “inactive”.

Turning to `Cc1nnc(SCC2=C(C(=O)O)N3C(=O)[C@@H](NC(=O)Cn4cnnn4)[C@H]3SC2)s1`, the Potency entry was “inactive”.

`CC1=C(O)C(=O)OC1C` (stereo not given): the Potency result was “inactive”.

Take `CCCCc1ccc2nc(NC(=O)OC)[nH]c2c1`: the Potency entry is “inactive”.

Take `CCCCCCCCOC(=O)CCCCCCCCC(=O)OCCCCCCCC`: the Potency result was “inactive”.

`CC(=O)N[C@@H](CC(C)C)C(=O)O`: the Potency entry is “inactive”.

In the case of `CN(CCCN1c2ccccc2CCc2ccccc21)CC(=O)c1ccc(Cl)cc1`, the Potency was 29.8 µM (active).

`N#Cc1ccc(C(c2ccc(C#N)cc2)n2cncn2)cc1`: the Potency result is “inactive”.

On to `CCCCC1CCC(=O)O1` (stereo not given), for which the Potency result was “inactive”.

With `Cc1ccc(C)c(N)c1`, the Potency result was “inactive”.

For `CCC(=O)Nc1ccc(O)cc1`, the Potency result was “inactive”.

These data come from PubChem BioAssay (Tox21).
